# Experimental data reported in the supplement of paper PMC3545927.
# The list shows a part of the results. The hit rate among all sequences tested is not known here.
# B1: HC1360 (peptide)
# chain: CADLSDGSWSAGNASASA
# B2: FS-1161 (peptide)
# chain: CARRQVWKRRAGNASASA
# B3: FS-3261 (peptide)
# chain: CARRIRFVGRAGNASASA
# B4: FS-713 (peptide)
# chain: CARRLRDKRRAGNASASA
# B5: HC1645 (peptide)
# chain: CAGWFTAGYSAGNASASA
# B6: HC2229 (peptide)
# chain: CAEVVTSTYVAGNASASA
# B7: HC134 (peptide)
# chain: CAEVVCSTWVAGNASASA
# B8: FS-309 (peptide)
# chain: CAVHHRPKRGAGNASASA
# B9: FS-899 (peptide)
# chain: CAYDCRCKRGAGNASASA
# B10: FS-665 (peptide)
# chain: CAILHRQKRGAGNASASA
# B11: HC2406 (peptide)
# chain: CAEVPCHRPMAGNASASA
# B12: HC486 (peptide)
# chain: CARCDLEDRDAGNASASA
# B13: HC976 (peptide)
# chain: CAVQNEITLTAGNASASA
# B14: HC85 (peptide)
# chain: CAVVCISMSYAGNASASA
# B15: FS-1060 (peptide)
# chain: CARGCRARRGAGNASASA
# B16: FS-850 (peptide)
# chain: CAQRRRARRGAGNASASA
# B17: FS-1451 (peptide)
# chain: CAEPHRARRGAGNASASA
# B18: HC2482 (peptide)
# chain: CAQTPCSAHLAGNASASA
# B19: HC2574 (peptide)
# chain: CASTPCSAHKAGNASASA
# B20: HC1391 (peptide)
# chain: CATSRSACQRAGNASASA
# B21: FS-2474 (peptide)
# chain: CATTKRDAGKAGNASASA
# B22: FS-1067 (peptide)
# chain: CARPGRKDRRAGNASASA
# B23: FS-2003 (peptide)
# chain: CAREGRDGPKAGNASASA
# B24: FS-2029 (peptide)
# chain: CARICRDIPKAGNASASA
# B25: FS-2259 (peptide)
# chain: CARFKRAAGKAGNASASA
# B26: FS-1948 (peptide)
# chain: CARFKRKLPKAGNASASA
# B27: FS-2811 (peptide)
# chain: CARSKRIAGKAGNASASA
# B28: FS-2553 (peptide)
# chain: CARFKRKDRMAGNASASA
# B29: FS-2268 (peptide)
# chain: CARKKRKSPKAGNASASA
# B30: HC1454 (peptide)
# chain: CAVRVCEKMAAGNASASA
# B31: HC2085 (peptide)
# chain: CAVVCCSMSLAGNASASA
# B32: HC482 (peptide)
# chain: CAACNWTRGEAGNASASA
# B33: HC57 (peptide)
# chain: CATTPYSGSWAGNASASA
# B34: HC2092 (peptide)
# chain: CAVVCCSMSEAGNASASA
# B35: HC286 (peptide)
# chain: CAGKLPATQLAGNASASA
# B36: FS-2414 (peptide)
# chain: CARFKKLADMAGNASASA
# B37: HC1397 (peptide)
# chain: CATFDRLQVLAGNASASA
# B38: FS-2488 (peptide)
# chain: CARFKRLACMAGNASASA
# B39: FS-2489 (peptide)
# chain: CARFKRLADMAGNASASA
# B40: FS-3154 (peptide)
# chain: CARFKRAIFQAGNASASA
# B41: FS-2249 (peptide)
# chain: CAQEKRSVFQAGNASASA
# B42: FS-3088 (peptide)
# chain: CARSNRFSWMAGNASASA
# B43: FS-2129 (peptide)
# chain: CARAQRSPQQAGNASASA
# B44: FS-1891 (peptide)
# chain: CARFKRDPNQAGNASASA
# B45: HC684 (peptide)
# chain: CALTGRDKNQAGNASASA
# B46: FS-2662 (peptide)
# chain: CARFERAIGPAGNASASA
# B47: FS-2610 (peptide)
# chain: CARSWRLACEAGNASASA
# Biological target: furin, P09958
# Experiment: furin cleavage Z-score vs untreated control; higher = more cleavage, active = 3.5 or more, inactive = 1 or less, 8 variable residues between constant flanks
# How it was run: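 Sequencing of released DNA, tagged with adapters by PCR, gave read counts used as abundance. That DNA was freed when purified furin cut N-terminally bead-bound 8-mer peptides fused to a cDNA oligonucleotide, in 0.01 ml reactions at 1:10 enzyme:substrate in 50 mM HEPES pH 7.5 with CaCl2 and NaCl, lasting 7.5, 15 or 30 min. The cleavage Z-score was the lowess-adjusted log count versus furin-free reactions, scaled by median absolute deviation.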
# Chain of furin, P09958 (P09958 whole entry): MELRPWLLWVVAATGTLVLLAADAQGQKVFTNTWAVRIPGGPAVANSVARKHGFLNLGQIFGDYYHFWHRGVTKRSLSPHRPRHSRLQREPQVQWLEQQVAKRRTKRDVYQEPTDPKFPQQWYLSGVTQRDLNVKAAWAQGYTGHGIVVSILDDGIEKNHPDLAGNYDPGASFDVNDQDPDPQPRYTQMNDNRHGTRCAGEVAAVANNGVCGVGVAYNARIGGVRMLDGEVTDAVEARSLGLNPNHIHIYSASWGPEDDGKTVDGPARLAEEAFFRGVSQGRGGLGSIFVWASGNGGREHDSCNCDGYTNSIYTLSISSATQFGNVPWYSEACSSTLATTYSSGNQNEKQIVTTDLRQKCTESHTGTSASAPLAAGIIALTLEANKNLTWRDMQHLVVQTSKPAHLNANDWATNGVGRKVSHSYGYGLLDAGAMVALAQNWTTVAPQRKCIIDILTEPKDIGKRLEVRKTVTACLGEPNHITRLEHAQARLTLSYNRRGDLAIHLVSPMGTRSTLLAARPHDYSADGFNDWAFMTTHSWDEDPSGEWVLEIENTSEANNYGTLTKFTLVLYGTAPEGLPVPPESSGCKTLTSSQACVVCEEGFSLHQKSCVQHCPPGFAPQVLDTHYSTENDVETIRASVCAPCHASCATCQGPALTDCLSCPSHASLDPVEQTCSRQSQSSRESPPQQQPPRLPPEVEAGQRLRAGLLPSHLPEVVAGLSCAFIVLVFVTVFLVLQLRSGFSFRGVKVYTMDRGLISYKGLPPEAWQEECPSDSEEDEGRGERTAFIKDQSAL
Sequence,furin cleavage Z-score (7.5 min),furin cleavage Z-score (15 min),furin cleavage Z-score (30 min)
B1,-0.871 (inactive),-1.27 (inactive),-0.416 (inactive)
B2,0.586 (inactive),4.58 (active),4.41 (active)
B3,0.201 (inactive),1.15,3.25
B4,0.73 (inactive),2.01,1.44
B5,0.812 (inactive),-0.589 (inactive),0.435 (inactive)
B6,0.886 (inactive),0.18 (inactive),0.589 (inactive)
B7,-0.675 (inactive),-0.0617 (inactive),-0.318 (inactive)
B8,12 (active),10.8 (active),9.72 (active)
B9,0.698 (inactive),0.0271 (inactive),1.85
B10,12.5 (active),12.9 (active),9.04 (active)
B11,-0.721 (inactive),1.03,-0.487 (inactive)
B12,1.03,-0.684 (inactive),-1.47 (inactive)
B13,-0.158 (inactive),-0.101 (inactive),0.696 (inactive)
B14,-1.62 (inactive),-2.02 (inactive),-0.461 (inactive)
B15,3.97 (active),3.87 (active),2.93
B16,2.4,2.13,0.325 (inactive)
B17,5.81 (active),5.59 (active),6.2 (active)
B18,-0.0432 (inactive),0.702 (inactive),2.39
B19,-0.715 (inactive),0.189 (inactive),-1.56 (inactive)
B20,0.0948 (inactive),0.314 (inactive),0.239 (inactive)
B21,-0.152 (inactive),-0.387 (inactive),0.96 (inactive)
B22,0.778 (inactive),1.1,0.538 (inactive)
B23,0.305 (inactive),-0.0392 (inactive),-2.05 (inactive)
B24,3.76 (active),5.68 (active),4.88 (active)

Sequence,furin cleavage Z-score (7.5 min),furin cleavage Z-score (15 min),furin cleavage Z-score (30 min)
B25,11.2 (active),12.2 (active),9.21 (active)
B26,0.844 (inactive),1.94,3.55 (active)
B27,0.535 (inactive),-0.714 (inactive),0.638 (inactive)
B28,4.28 (active),3.52 (active),4.13 (active)
B29,0.83 (inactive),2.91,2.06
B30,-0.509 (inactive),-1.63 (inactive),-0.874 (inactive)
B31,-0.7 (inactive),-0.0853 (inactive),0.456 (inactive)
B32,0.0668 (inactive),0.0745 (inactive),-0.647 (inactive)
B33,-0.402 (inactive),-1.77 (inactive),-1.07 (inactive)
B34,0.169 (inactive),-0.137 (inactive),0.14 (inactive)
B35,-0.891 (inactive),0.888 (inactive),-0.728 (inactive)
B36,-1 (inactive),-2.01 (inactive),0.965 (inactive)
B37,-1.63 (inactive),-1.93 (inactive),-0.453 (inactive)
B38,1.67,1.17,4.11 (active)
B39,2.25,3.3,4.96 (active)
B40,3.12,6.07 (active),9.35 (active)
B41,-0.752 (inactive),1.01,0.632 (inactive)
B42,1.34,0.175 (inactive),0.252 (inactive)
B43,-0.476 (inactive),0.539 (inactive),1.62
B44,5.07 (active),6.2 (active),6.47 (active)
B45,-0.69 (inactive),-0.684 (inactive),-0.181 (inactive)
B46,1.09,0.675 (inactive),1.32
B47,-1.13 (inactive),-1.31 (inactive),-0.906 (inactive)
